{"source": "the supplement of paper PMC9023506", "note": "Where a name gives a salt, the structure may show the parent alone."}
{"system": "Danio rerio larvae (5 dpf)", "test": "optomotor response to fast red moving lines, difference vs DMSO (percentage points (treated minus DMSO)); higher = more of the behaviour than the DMSO vehicle control", "details": "10 µM; exposure time: 3 h pre-incubation + 3 h imaging", "method": "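5-dpf wild-type zebrafish larvae were imaged in 96-well plates. They were treated with 190 Tocris FDA-approved drugs at 10 µM (1 µl/ml DMSO) for 3 h before and 3 h during imaging at 28.5 °C, 48 larvae per drug. Automated image analysis gave % time moving and optomotor responses. Values are drug group mean minus DMSO vehicle mean (n=844), in percentage points, for 10 behaviours.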"}
{"smiles": "CN(C)CCc1c[nH]c2ccc(C[C@H]3COC(=O)N3)cc12", "note": "[Zolmitriptan]", "optomotor response": -9.74}
{"smiles": "CCOC(=O)C1=C(C)NC(C)=C(C(=O)OC)C1c1cccc(Cl)c1Cl", "note": "(stereo not given) [Felodipine]", "optomotor response": -15.9}
{"smiles": "COc1ccccc1OCCNCC(O)COc1cccc2[nH]c3ccccc3c12", "note": "(stereo not given) [Carvedilol]", "optomotor response": -10.6}
{"smiles": "O=C1CCc2ccc(OCCCCN3CCN(c4cccc(Cl)c4Cl)CC3)cc2N1", "note": "[Aripiprazole]", "optomotor response": 7.59}
{"smiles": "Clc1ccc2nsnc2c1NC1=NCCN1", "note": "[Tizanidine hydrochloride]", "optomotor response": 4.15}
{"smiles": "Cc1c(-c2ccc(O)cc2)n(Cc2ccc(OCCN3CCCCCC3)cc2)c2ccc(O)cc12", "note": "[Bazedoxifene acetate]", "optomotor response": 0.818}
{"smiles": "COc1cc([C@@H]2c3cc4c(cc3[C@@H](O[C@@H]3O[C@@H]5CO[C@@H](C)O[C@H]5[C@H](O)[C@H]3O)[C@H]3COC(=O)[C@H]23)OCO4)cc(OC)c1O", "note": "[Etoposide]", "optomotor response": -4.84}
{"smiles": "CCOC(=O)C1=C(COCCN)NC(C)=C(C(=O)OC)C1c1ccccc1Cl", "note": "(stereo not given) [Amlodipine besylate]", "optomotor response": 7.5}
{"smiles": "CCOC(=O)[C@H](CCc1ccccc1)N[C@H]1CCc2ccccc2N(CC(=O)O)C1=O", "note": "[Benazepril hydrochloride]", "optomotor response": -1.29}
{"smiles": "COCCc1ccc(OCC(O)CNC(C)C)cc1", "note": "(stereo not given) [Metoprolol tartrate]", "optomotor response": -7.77}
{"smiles": "C/C(O)=C(\\C#N)C(=O)Nc1ccc(C(F)(F)F)cc1", "note": "[Teriflunomide]", "optomotor response": -7.56}
{"smiles": "COc1ccc([C@@H]2Sc3ccccc3N(CCN(C)C)C(=O)[C@@H]2OC(C)=O)cc1", "note": "[Diltiazem hydrochloride]", "optomotor response": -0.971}
{"smiles": "N[C@@H]1[C@H]2CN(c3nc4c(cc3F)c(=O)c(C(=O)O)cn4-c3ccc(F)cc3F)C[C@@H]12", "note": "[Trovafloxacin mesylate]", "optomotor response": -4.84}
{"smiles": "CC(=O)S[C@@H]1CC2=CC(=O)CC[C@]2(C)[C@H]2CC[C@@]3(C)[C@@H](CC[C@@]34CCC(=O)O4)[C@H]12", "note": "[Spironolactone]", "optomotor response": -11.3}
{"smiles": "CC(C)(C(=O)O)c1ccc(C(O)CCCN2CCC(C(O)(c3ccccc3)c3ccccc3)CC2)cc1", "note": "(stereo not given) [Fexofenadine hydrochloride]", "optomotor response": -0.251}
{"smiles": "OCCN(CCO)c1nc(N2CCCCC2)c2nc(N(CCO)CCO)nc(N3CCCCC3)c2n1", "note": "[Dipyridamole]", "optomotor response": 7.3}
{"smiles": "CN[C@H]1CC[C@@H](c2ccc(Cl)c(Cl)c2)c2ccccc21", "note": "[Sertraline hydrochloride]", "optomotor response": -8.12}
{"smiles": "CCc1ccc(CCOc2ccc(CC3SC(=O)NC3=O)cc2)nc1", "note": "(stereo not given) [Pioglitazone hydrochloride]", "optomotor response": -6.55}
{"smiles": "CC(C)C(=O)OCC(=O)[C@@]12O[C@H](C3CCCCC3)O[C@@H]1C[C@H]1[C@@H]3CCC4=CC(=O)C=C[C@]4(C)[C@H]3[C@@H](O)C[C@@]12C", "note": "[Ciclesonide]", "optomotor response": -3.93}
{"smiles": "CN1CCN(CCCN2c3ccccc3Sc3ccc(Cl)cc32)CC1", "note": "[Prochlorperazine dimaleate]", "optomotor response": 2.92}
{"smiles": "CCOc1cc(CC(=O)N[C@@H](CC(C)C)c2ccccc2N2CCCCC2)ccc1C(=O)O", "note": "[Repaglinide]", "optomotor response": -12.1}
{"smiles": "N#C[C@@H]1C[C@@H]2C[C@@H]2N1C(=O)[C@@H](N)C12CC3CC(CC(O)(C3)C1)C2", "note": "[Saxagliptin hydrochloride]", "optomotor response": -7.58}
{"smiles": "O=C(O)C[C@H](O)C[C@H](O)/C=C/c1c(C2CC2)nc2ccccc2c1-c1ccc(F)cc1", "note": "[Pitavastatin calcium]", "optomotor response": 9.78}
{"smiles": "COc1ccccc1Oc1c(NS(=O)(=O)c2ccc(C(C)(C)C)cc2)nc(-c2ncccn2)nc1OCCO", "note": "[Bosentan]", "optomotor response": 0.298}
{"smiles": "Nc1cccc2c1CN(C1CCC(=O)NC1=O)C2=O", "note": "(stereo not given) [Lenalidomide]", "optomotor response": -0.414}
{"smiles": "CCC(C)(C)C(=O)O[C@H]1C[C@@H](C)C=C2C=C[C@H](C)[C@H](CC[C@@H]3C[C@@H](O)CC(=O)O3)[C@H]21", "note": "[Simvastatin]", "optomotor response": -13.2}
{"smiles": "O=C(O[C@@H]1C[C@@H]2C[C@H]3C[C@H](C1)N2CC3=O)c1c[nH]c2ccccc12", "note": "[Dolasetron mesylate]", "optomotor response": -6.96}
{"smiles": "CC(CCc1ccc(O)cc1)NCCc1ccc(O)c(O)c1", "note": "(stereo not given) [Dobutamine hydrochloride]", "optomotor response": -7.53}
{"smiles": "Cc1nc(-c2ccc(OCC(C)C)c(C#N)c2)sc1C(=O)O", "note": "[Febuxostat]", "optomotor response": 8.02}
{"smiles": "CN(C)CC/C=C1/c2ccccc2COc2ccc(CC(=O)O)cc21", "note": "[Olopatadine hydrochloride]", "optomotor response": 5.8}
{"smiles": "CCOC(=O)[C@H](CCc1ccccc1)N[C@@H](C)C(=O)N1[C@H](C(=O)O)C[C@@H]2CCC[C@@H]21", "note": "[Ramipril]", "optomotor response": -1.3}
{"smiles": "Cc1cn([C@H]2C=C[C@@H](CO)O2)c(=O)[nH]c1=O", "note": "[Stavudine]", "optomotor response": -8.38}
{"smiles": "CC(=O)Nc1ccc(O)cc1", "note": "[Acetaminophen]", "optomotor response": -11.2}
{"smiles": "CC(C)CN(C[C@@H](O)[C@H](Cc1ccccc1)NC(=O)O[C@H]1CO[C@H]2OCC[C@H]21)S(=O)(=O)c1ccc(N)cc1", "note": "[Darunavir]", "optomotor response": 1.68}
{"smiles": "Cc1cc(C2CCCCC2)n(O)c(=O)c1", "note": "[Ciclopirox]", "optomotor response": 3.21}
{"smiles": "CC1=Nc2ccc(Cl)cc2S(=O)(=O)N1", "note": "[Diazoxide]", "optomotor response": -1.95}
{"smiles": "CN1CC[C@@H](NC(=O)Nc2ccc(C#N)cc2)C[C@@H]1c1nc2ccccc2[nH]1", "optomotor response": -0.171}
{"smiles": "CS(=O)(=O)CCNCc1ccc(-c2ccc3ncnc(Nc4ccc(OCc5cccc(F)c5)c(Cl)c4)c3c2)o1", "note": "[Lapatinib]", "optomotor response": -0.638}
{"smiles": "Nc1nc(Cl)nc2c1ncn2[C@@H]1O[C@H](CO)[C@@H](O)[C@@H]1F", "note": "[Clofarabine]", "optomotor response": -10.5}
{"smiles": "COC(c1ccccc1)(c1ccccc1)[C@H](Oc1nc(C)cc(C)n1)C(=O)O", "note": "[Ambrisentan]", "optomotor response": -12.3}
